According to PubChem BioAssay AID1159580 (chemical genetic matrix, 2015):
Hit rate of the full screen: of about 5,500 compounds, about 2,000 (36%) were called active. Inconclusive results (about 18%) are left out. Rule as the data show it: active = normalized growth mostly below about 0.91 (no sharp cut-off); inconclusive = no clear call, values can overlap the other calls; inactive = mostly above about 0.92. Some of the results follow.

Experiment: chemical genetic growth profiling, strain panel (AID 1159580);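 also: tested at 20 µM; growth read once vehicle control cultures reached saturation at 30 °C; 1 = growth at the plate median or of vehicle wells; lower values mean less growth of the strain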
Details: growth OD

Measured: normalized growth

CCOc1ccc2c(c1)C(C)=CC(C)(C)N2
inactive: S. cerevisiae deletion strains, locus YJR043C, strain POL32, hits give low values 0.979 | S. cerevisiae deletion strains, locus YJR075W, strain HOC1, hits give low values 0.975 | S. cerevisiae deletion strains, locus YKL009W, strain mrt4, hits give low values 0.988 | S. cerevisiae deletion strains, locus YKL068W, hits give low values 0.989 | S. cerevisiae deletion strains, locus YKL085W, strain MDH1 (second series), hits give low values 0.987 | S. cerevisiae deletion strains, locus YKL085W, strain MDH1, hits give low values 0.987 | S. cerevisiae deletion strains, locus YKL160W, strain elf1, hits give low values 0.996 | S. cerevisiae deletion strains, locus YKL190W, strain CNB1, hits give low values 0.997 | S. cerevisiae deletion strains, locus YKR001C, strain vps1, hits give low values 0.976 | S. cerevisiae deletion strains, locus YKR026C, strain gcn3, hits give low values 0.979 | S. cerevisiae deletion strains, locus YKR091W, strain srl3, hits give low values 0.98 | S. cerevisiae deletion strains, locus YLL001W, strain dnm1, hits give low values 1 | S. cerevisiae deletion strains, locus YLL026W, hits give low values 0.986 | S. cerevisiae deletion strains, locus YLL041C, strain sdh2, hits give low values 0.989 | S. cerevisiae deletion strains, locus YLR027C, strain aat2, hits give low values 1.01 | S. cerevisiae deletion strains, locus YLR039C, strain RIC1, hits give low values 0.997 | S. cerevisiae deletion strains, locus YLR058C, strain SHM2, hits give low values 0.984 | S. cerevisiae deletion strains, locus YLR102C, strain apc9, hits give low values 0.992 | S. cerevisiae deletion strains, locus YLR221C, strain rsa3, hits give low values 1 | S. cerevisiae deletion strains, locus YLR258W, strain gsy2, hits give low values 0.997 | S. cerevisiae deletion strains, locus YLR262C, strain YPT6 (second series), hits give low values 0.981 | S. cerevisiae deletion strains, locus YLR262C, strain YPT6, hits give low values 0.969 | S. cerevisiae deletion strains, locus YLR268W, strain sec22, hits give low values 0.924 | S. cerevisiae deletion strains, locus YLR320W, strain mms22, hits give low values 0.982 | S. cerevisiae deletion strains, locus YLR330W, strain CHS5, hits give low values 1 | S. cerevisiae deletion strains, locus YLR342W, strain FKS1 (second series), hits give low values 0.999 | S. cerevisiae deletion strains, locus YLR342W, strain FKS1, hits give low values 0.987 | S. cerevisiae deletion strains, locus YLR357W, strain rsc2, hits give low values 0.963 | S. cerevisiae deletion strains, locus YLR370C, strain arc18, hits give low values 0.998 | S. cerevisiae deletion strains, locus YLR371W, strain rom2, hits give low values 0.976 | S. cerevisiae deletion strains, locus YLR384C, strain iki3, hits give low values 0.989 | S. cerevisiae deletion strains, locus YLR418C, strain cdc73, hits give low values 0.983 | S. cerevisiae deletion strains, locus YML016C, strain PPZ1, hits give low values 0.984 | S. cerevisiae deletion strains, locus YML032C, strain rad52, hits give low values 0.977 | S. cerevisiae deletion strains, locus YML120C, strain ndi1, hits give low values 1 | S. cerevisiae deletion strains, locus YML124C, strain tub3, hits give low values 0.989 | S. cerevisiae deletion strains, locus YMR058W, strain fet3, hits give low values 0.988 | S. cerevisiae deletion strains, locus YMR078C, strain ctf18, hits give low values 0.972 | S. cerevisiae deletion strains, locus YMR125W, strain sto1, hits give low values 0.981 | S. cerevisiae deletion strains, locus YMR129W, hits give low values 0.991 | S. cerevisiae deletion strains, locus YMR205C, strain PFK2, hits give low values 0.987 | S. cerevisiae deletion strains, locus YMR223W, strain ubp8, hits give low values 0.998 | S. cerevisiae deletion strains, locus YMR231W, strain pep5, hits give low values 0.963 | S. cerevisiae deletion strains, locus YMR263W, strain SAP30, hits give low values 0.981 | S. cerevisiae deletion strains, locus YMR307W, strain GAS1, hits give low values 0.971 | S. cerevisiae deletion strains, locus YNL067W, strain RPL9B, hits give low values 0.977 | S. cerevisiae deletion strains, locus YNL071W, strain lat1, hits give low values 0.991 | S. cerevisiae deletion strains, locus YNL128W, strain TEP1, hits give low values 0.99 | S. cerevisiae deletion strains, locus YNL153C, strain GIM3, hits give low values 0.98 | S. cerevisiae deletion strains, locus YNL209W, strain ssb2, hits give low values 0.994 | S. cerevisiae deletion strains, locus YNL233W, strain BNI4, hits give low values 0.978 | S. cerevisiae deletion strains, locus YNL248C, strain rpa49, hits give low values 0.986 | S. cerevisiae deletion strains, locus YNL250W, strain rad50, hits give low values 0.986 | S. cerevisiae deletion strains, locus YNL271C, strain bni1, hits give low values 0.968 | S. cerevisiae deletion strains, locus YNL298W, strain CLA4, hits give low values 0.974 | S. cerevisiae deletion strains, locus YNL307C, strain MCK1, hits give low values 0.985 | S. cerevisiae deletion strains, locus YNL322C, strain KRE1 (second series), hits give low values 0.984 | S. cerevisiae deletion strains, locus YNL322C, strain KRE1, hits give low values 0.993 | S. cerevisiae deletion strains, locus YNR049C, strain mso1, hits give low values 0.989 | S. cerevisiae deletion strains, locus YNR052C, strain pop2, hits give low values 1 | S. cerevisiae deletion strains, locus YOL006C, strain TOP1, hits give low values 0.841 | S. cerevisiae deletion strains, locus YOL012C, strain htz1 1.09 | S. cerevisiae deletion strains, locus YOL147C, strain pex11, hits give low values 0.98 | S. cerevisiae deletion strains, locus YOR001W, strain rrp6, hits give low values 1.01 | S. cerevisiae deletion strains, locus YOR061W, strain CKA2, hits give low values 0.981 | S. cerevisiae deletion strains, locus YOR069W, strain VPS5, hits give low values 0.984 | S. cerevisiae deletion strains, locus YOR070C, strain gyp1, hits give low values 0.995 | S. cerevisiae deletion strains, locus YOR080W, strain dia2, hits give low values 0.989 | S. cerevisiae deletion strains, locus YOR083W, strain WHI5, hits give low values 0.989 | S. cerevisiae deletion strains, locus YOR106W, strain vam3, hits give low values 1 | S. cerevisiae deletion strains, locus YOR136W, strain idh2, hits give low values 0.99 | S. cerevisiae deletion strains, locus YOR144C, strain elg1, hits give low values 0.992 | S. cerevisiae deletion strains, locus YOR184W, strain ser1, hits give low values 0.969 | S. cerevisiae deletion strains, locus YOR265W, strain rbl2, hits give low values 1.03 | S. cerevisiae deletion strains, locus YOR270C, strain vph1, hits give low values 1 | S. cerevisiae deletion strains, locus YOR290C, strain snf2, hits give low values 0.991 | S. cerevisiae deletion strains, locus YOR316C, strain cot1, hits give low values 0.983 | S. cerevisiae deletion strains, locus YPL051W, strain arl3, hits give low values 0.985 | S. cerevisiae deletion strains, locus YPL055C, strain LGE1, hits give low values 0.997 | S. cerevisiae deletion strains, locus YPL078C, strain atp4, hits give low values 1.02 | S. cerevisiae deletion strains, locus YPL106C, strain sse1, hits give low values 0.964 | S. cerevisiae deletion strains, locus YPL240C, strain hsp82, hits give low values 0.991 | S. cerevisiae deletion strains, locus YPL241C, strain CIN2, hits give low values 0.997 | S. cerevisiae deletion strains, locus YPR119W, strain clb2, hits give low values 0.984 | S. cerevisiae deletion strains, locus YPR141C, strain kar3, hits give low values 0.973 | S. cerevisiae deletion strains, locus YPR163C, strain tif3, hits give low values 0.978 | S. cerevisiae deletion strains, locus YPR167C, strain met16, hits give low values 0.987 | S. cerevisiae deletion strains, strain wtn01, hits give low values 0.967 | S. cerevisiae strains, strain wild type, hits give low values 0.996
